Measurements taken from PubChem BioAssay (NCI).
The panel holds about 79,000 compounds, 15% with a hit somewhere; the sample as a whole holds those more often. No stated cut-off is given here; in the data, active means growth inhibition above about 70%; inactive means the rest.

Assays:
[1] = NCI Yeast Anticancer Drug Screen. Data for the rad50 strain (AID 155);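 further: 0% = growth of vehicle-only cultures of the same strain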; details: S. cerevisiae rad50 strain growth inhibition; at 50.0 µM; active compounds read high
Procedure, shortened: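 Growth of the mutant yeast was measured after compound exposure and referenced to vehicle-treated cultures.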

[2] = NCI Yeast Anticancer Drug Screen. Data for the mec2-1 strain (AID 157); details: S. cerevisiae mec2-1 strain, at 50.0 µM, active compounds read high
Procedure, shortened: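 Using mec2-1 yeast: add compound, measure growth, express inhibition versus vehicle-treated cultures.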

[3] = NCI Yeast Anticancer Drug Screen. Data for the sgs1 mgt1 strain (AID 161);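 further: 0% = growth of cultures given vehicle only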; details: S. cerevisiae sgs1 mgt1 strain, at 50.0 µM, active compounds read high
Procedure, shortened: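 Compounds are added to genetically altered yeast, and growth is compared with cultures given vehicle alone to give percent inhibition.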

[4] = NCI Yeast Anticancer Drug Screen. Data for the cln2 rad14 strain (AID 165);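 further: 0% = growth equal to vehicle treated cultures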; details: S. cerevisiae cln2 rad14 strain, at 50.0 µM, active compounds read high
Procedure, shortened: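 Yeast strain cln2 rad14, bearing defects in cell cycle control and DNA repair, serves as the test system; values reflect growth inhibition compared with vehicle.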

[5] = NCI Yeast Anticancer Drug Screen. Data for the bub3 strain (AID 167); details: S. cerevisiae bub3 mutant strain, at 50.0 µM, active compounds read high
Procedure, shortened: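 Whole-cell yeast assay. The mutant strain was incubated with compounds, and growth inhibition was determined by comparison with vehicle-treated cells.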

[6] = NCI Yeast Anticancer Drug Screen. Data for the mlh1 rad18 strain (AID 175); details: S. cerevisiae mlh1 rad18 strain growth inhibition; at 50.0 µM; active compounds read high
Procedure, shortened: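 Steps: expose repair-defective yeast to compound; measure growth; express inhibition against vehicle-treated controls.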

Measured: growth inhibition

C=C1CCN(c2ccc([N+](=O)[O-])cc2)C1=O
inactive: [1] 0% | [2] -11.2% | [3] 4.05% | [4] -37.6% | [5] 10.3% | [6] 10.3%

O=C(O)C1C2CCC3C(C(=O)O)C3C21 (stereo not given)
inactive: [1] -2.7% | [2] 18.6% | [3] -4.95% | [4] -40.2% | [5] 11.7% | [6] -0.8%

CC(C)CCCC(C)C1CCC2C3CC=C4CC(OC5CCC6(C)C(=CCC7C6CCC6(C)C(C(C)CCCC(C)C)CCC76)C5)CCC4(C)C3CCC12C (stereo not given)
inactive: [1] -0.05% | [2] -12.8% | [3] -17.1% | [4] -10.7% | [5] -1.75% | [6] 4.8%

COc1ccc(C2N(C(C#N)c3ccccc3OC)CCCN2C(C#N)c2ccccc2OC)c(OC)c1 (stereo not given)
inactive: [1] 57.1% | [2] 18.3% | [3] 30.3% | [4] 25.4% | [5] -2.55% | [6] 42%

Nc1cc2c(cc1Cl)-c1cc(Cl)ccc1C2=O
inactive: [1] 5.7% | [2] -9.65% | [3] -2.2% | [4] -24.4% | [5] -8.5% | [6] -8.5%

O=[N+]([O-])c1ccc(C2=NCC=CCO2)cc1
inactive: [1] 18% | [2] 16.2% | [3] 7.55% | [4] -6.55% | [5] 4.5% | [6] 12.8%

CC1CC=CCC1COB(OCC1CC=CCC1C)OCC1CC=CCC1C (stereo not given)
inactive: [1] 22.8% | [2] -21.5% | [3] 29.1% | [4] 23.1% | [5] 24.3% | [6] -0.25%

CN1C(=O)C2(C=CCCC2)c2ccccc21 (stereo not given)
inactive: [1] -10.5% | [2] -8.4% | [3] -0.7% | [4] -14.3% | [5] -0.5% | [6] -10.4%

O=[N+]([O-])c1ccc(-c2nc3ccc(Cl)cc3[nH]2)cc1
inactive: [1] -16.1% | [2] 30.9% | [3] 25.2% | [4] 21.9% | [5] 9.55% | [6] 44.5%

N#C/C(=C\c1ccc[nH]1)C(=O)c1ccccc1
inactive: [1] -5.7% | [2] -11.8% | [3] -18.9% | [4] 16.5% | [5] 1.15% | [6] -28.6%

Cc1cc(C)c2c(c1)CC(C)(C)C(=O)OC2=O
inactive: [1] -16.2% | [2] -23.9% | [3] -9.65% | [4] 2.4% | [5] -10.3% | [6] -11.2%

CCOC(=O)/C(=C/c1cn(C(C)=O)c2ccccc12)P(=O)(OC)OC
inactive: [1] -28.9% | [2] -4.1% | [3] -1.15% | [4] 13.8% | [5] 5.75% | [6] -15.8%

CC(C)C(C)(O)C#CC(C)(O)C(C)C (stereo not given)
inactive: [1] 1.4% | [2] 8.85% | [3] 3.25% | [4] -15.5% | [5] 23.9% | [6] 12.1%

COc1ccc([N+](=O)[O-])c2ccc(=O)oc12
inactive: [1] -9.9% | [2] 5.2% | [3] -4.1% | [4] -0.35% | [5] 4.75% | [6] 9.9%

COC(=S)OC1CC(n2cnc3c(N)ncnc32)OC1CO[Si](C)(C)C(C)(C)C (stereo not given)
inactive: [1] -10.2% | [2] -8.25% | [3] 2.55% | [4] -1.2% | [5] 11.1% | [6] 4.9%

O=C(O)/C=C/C(=O)Nc1ccc2c(c1)C(O)c1ccccc1-2 (stereo not given)
inactive: [1] -56.4% | [2] -12.9% | [3] -1.9% | [4] -45.7% | [5] -7.2% | [6] -4.55%

COC(=O)C1(Cc2ccc3c(c2)CCC3)Cc2ccccc2C1=O (stereo not given)
inactive: [1] 5.1% | [2] 22.4% | [3] 25.1% | [4] 21.6% | [5] 49.5% | [6] 8.8%

CSc1ccc(OC(=O)NC2CCCCC2)cc1C
inactive: [1] 7.5% | [2] 22.4% | [3] 13.6% | [4] 6.25% | [5] 28.6% | [6] 14.8%

COc1ccc(C(=O)CC(c2ccccc2)[C@H]2C(c3ccc(OC)cc3)=Nc3c(nc(SC)n(C)c3=O)NC2c2ccccc2)cc1 (stereo not given in full)
inactive: [1] 16.8% | [2] 7.55% | [3] 20.6% | [4] 12.7% | [5] -0.35% | [6] 19.2%

CCC(=O)C(C)C(=O)N(CC(C)C)CC(C)C (stereo not given)
inactive: [1] -12.7% | [2] -6.85% | [3] -5.3% | [4] -11.8% | [5] -0.2% | [6] -19.8%

OC1CCCC2CCCC12 (stereo not given)
inactive: [1] 1% | [2] 1.15% | [3] -8.1% | [4] 15.4% | [5] 16.4% | [6] -5.75%

CC(=O)N(C)c1ccc(C)cc1
inactive: [1] -14.9% | [2] -1.05% | [3] -4.35% | [4] -27.6% | [5] -4.2% | [6] 7%

CCCC(C)C(O)CC (stereo not given)
inactive: [1] -27.1% | [2] -28.9% | [3] 7.45% | [4] 13.3% | [5] -19.5% | [6] -10%

Cc1ccc(S(=O)(=O)CC(=O)NC(N)=O)cc1
inactive: [1] -5% | [2] -1.1% | [3] -5.2% | [4] -2.1% | [5] -1.15% | [6] -7.3%

CCCCCCCCCCCCCC(=O)OCC(=O)c1ccc(-c2ccccc2)cc1
inactive: [1] 23.1% | [2] 4.2% | [3] 32.5% | [4] 29.9% | [5] 11.4% | [6] 27.8%

O=C1CS(=O)(=O)C2(CCCCC2)C(=O)N1
inactive: [1] -15.1% | [2] -5.65% | [3] -12.2% | [4] -42.1% | [5] -3.2% | [6] -27.6%

NCCNCc1ccccc1
inactive: [1] 5.5% | [2] -1.5% | [3] 2.85% | [4] 5.65% | [5] -1.8% | [6] 0.15%

CNc1nc(NC)nc(-c2ccccc2)n1
inactive: [1] -25.2% | [2] -16.1% | [3] -26.9% | [4] -55% | [5] -22.6% | [6] -22.9%

CC(=O)OCC1OC(n2cc(C)c(=O)[nH]c2=O)C(NC(=O)C(Cl)(Cl)Cl)C(OC(C)=O)C1OC(C)=O (stereo not given)
inactive: [1] 6.3% | [2] -4.6% | [3] 2.75% | [4] 0% | [5] 0% | [6] 2.3%

CC(C)(C)C(=O)OCCN(CCOC(=O)C(C)(C)C)C(=O)COC(=O)C(C)(C)C
inactive: [1] 31.4% | [2] -0.95% | [3] 21.1% | [4] 20.7% | [5] -3.25% | [6] 20.4%

CCCC(=O)NC(Nc1ccc(S(=O)(=O)Nc2ccc(OC)nn2)cc1)(C(F)(F)F)C(F)(F)F
inactive: [1] 1.55% | [2] -19.1% | [3] -0.6% | [4] 0.35% | [5] -16.8% | [6] -9.25%

CN1N(c2ccccc2)C(=O)C2=NC=C(C#N)C(=N)C21C (stereo not given)
inactive: [1] 14.9% | [2] 41% | [3] 24.6% | [4] 15.9% | [5] 19.5% | [6] 42.4%

Cc1cccc(NC(=O)CCCCCCCCC(=O)Nc2cccc(C)c2C)c1C
inactive: [1] -4.8% | [2] 0.7% | [3] -2.3% | [4] -41.4% | [5] -2.05% | [6] 12.2%

OCc1ccc(Cl)cc1Cl
inactive: [1] 6.55% | [2] -0.25% | [3] -11.4% | [4] 10.3% | [5] -51.1% | [6] -27.9%

NC(C1SCCS1)C(O)C(O)C(O)CO (stereo not given)
inactive: [1] -5.55% | [2] -27.6% | [3] -1.9% | [4] -3.7% | [5] 3.1% | [6] -3.95%

NNc1ncnc2ccc(Cl)cc12
inactive: [1] 1.05% | [2] -9.15% | [3] 11.4% | [4] 1.05% | [5] 5.8% | [6] 6.5%

NNC(=O)C(CC(C(=O)NN)C(=O)NN)C(=O)NN
inactive: [1] 47.5% | [2] -1.5% | [3] 5.25% | [4] -22.5% | [5] 13.9% | [6] 29.7%

CCCCCCCCCCCCCC/C(C(=O)OC)=C(/O)C(=O)OCC
inactive: [1] -40.4% | [2] -30.4% | [3] -27.6% | [4] -17.2% | [5] -57.8% | [6] -19.9%

O=C(C1SCCCS1)N(O)c1ccccc1OCc1ccccc1
inactive: [1] -3.85% | [2] -37.6% | [3] -22.8% | [4] -14.5% | [5] 0.95% | [6] -19.8%

CC[N+](C)(CC)CCOc1nc2c(c(=O)n(C)c(=O)n2C)n1C
inactive: [1] -9.5% | [2] -6.85% | [3] -6.05% | [4] 5.25% | [5] -22.5% | [6] -2.65%
